Measured values reported in the supplement of paper PMC10338343.
± gives the standard deviation.

System: EfPiwi piRISC loaded with L1MC piRNA (26 nt)
Test: pre-steady-state target cleavage rate (min^-1); auxiliary factor: 500 nM Ephydatia muelleri Gtsf1; guide: L1MC piRNA 5'p-UAACUAAAUACUAUGCAAGCUGUAGG; MIWI and MILI are mouse PIWI proteins and EfPiwi is from a freshwater sponge; tags in brackets are library labels; higher = faster piRNA-guided slicing of the target
Outline: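 The pre-steady-state cleavage rate came from a burst-and-steady-state fit to pooled data from three Cleave-'n-Seq trials, in which uncleaved targets were sequenced and normalised to depth and to weakly complementary targets. Each reaction held 0.1 nM transcribed, DNA-blocked target RNA library and 1 nM active affinity-purified piRISC carrying one synthetic guide, with or without 500 nM GTSF1 partner protein, in HEPES–potassium acetate buffer at 33 °C for 0–8 or 0–960 min. k3 was capped at 0.0001 min^-1.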

Question: With UCCUGGAUCAGCUUGCAUAGUAUAUAGUUA as the sequence, how does the “pre-steady-state target cleavage rate” value read?
Answer: The value was 0.0716 ± 0.02.

Question: For UCCUGGAUGAGCUUCCAUAGUAUUUAGAAA, which “pre-steady-state target cleavage rate” value is on record?
Answer: Its value is 0.00248 ± 0.0019.

Question: Which “pre-steady-state target cleavage rate” value does the source give for UCCUGGAACAGCAAGCAUAGUAUUUAGAAA here?
Answer: The value was 0.00309 ± 0.002.

Question: UCCUGCUACAGCUUGCUUAGUAUUUUCAAA was tested. Which “pre-steady-state target cleavage rate” value did it give?
Answer: The value was 0.00321 ± 0.003.

Question: For UCCUGGAUCUGCUUGGAUAGUAUUUAGUUA, which “pre-steady-state target cleavage rate” value is on record?
Answer: Its value is 0.0089 ± 0.0032.

Question: UCCUGGUACAGCUUGCGAUAGUAUUUAGUUA was tested. Which “pre-steady-state target cleavage rate” value did it give?
Answer: The value was 0.00543 ± 0.0019.

Question: UCCUGGUACAGCUUGGAUAGUAAUUAGUUA was tested. Which “pre-steady-state target cleavage rate” value did it give?
Answer: Its value is 0.00316 ± 0.0025.

Question: For UCCUGGAUGUCGAACGUAUCUAUUAUCUUA, which “pre-steady-state target cleavage rate” value is on record?
Answer: Its value is under 0.0001.

Question: For UCCUGGAUCAGCUUAGCAUAGUAUUUAGUUA, which “pre-steady-state target cleavage rate” value is on record?
Answer: Its value is 0.0874 ± 0.019.

Question: UCCUGGAUGUCGAACCAUAGUCUUUAGUUA was tested. Which “pre-steady-state target cleavage rate” value did it give?
Answer: The value was under 0.0001.

Question: UCCUGGUACUGGUUGCAUAGUAUUUAGUUA was tested. Which “pre-steady-state target cleavage rate” value did it give?
Answer: Its value is 0.0054 ± 0.0031.

Question: How did the “pre-steady-state target cleavage rate” value turn out when UCCUGGAUGUCGAACCAUUGUAUUUAGUAA was run?
Answer: The value was under 0.0001.

Question: UCCUGGUACAGCUUGCUUAGUAUUUAGUAA was tested. Which “pre-steady-state target cleavage rate” value did it give?
Answer: Its value is 0.00376 ± 0.0023.

Question: How did the “pre-steady-state target cleavage rate” value turn out when UCCUCCUACUGCUUGCAUAGUAAUUAGUUA was run?
Answer: Its value is 0.0119 ± 0.0043.

Question: How did the “pre-steady-state target cleavage rate” value turn out when UCCUGGUACAGCUGGCAUAGUAUUUAGUUA was run?
Answer: The value was 0.0113 ± 0.0038.

Question: UCCUGGAUCAGCUUGCAUAGUAUUUUCAUA was tested. Which “pre-steady-state target cleavage rate” value did it give?
Answer: Its value is 0.00263 ± 0.0022.

Question: Which “pre-steady-state target cleavage rate” value does the source give for UCCUGGAUGUCGAACCAUAGUAAUUAGUUA here?
Answer: The value was under 0.0001.

Question: Which “pre-steady-state target cleavage rate” value does the source give for UCCUGGAUGUCGAACGUAUCAAUAUAGUUA here?
Answer: Its value is under 0.0001.

Question: For UCCUGGAUGUCCUUAGCAUAGUAUUUAGUUA, which “pre-steady-state target cleavage rate” value is on record?
Answer: Its value is 0.00479 ± 0.003.

Question: For UCCUGGAAGAGCUUGCAUAGUAUAUAGUUA, which “pre-steady-state target cleavage rate” value is on record?
Answer: The value was 0.0114 ± 0.0044.

Question: UCCUCCUACAGCUUGCAUAGUAUUAUGUAA was tested. Which “pre-steady-state target cleavage rate” value did it give?
Answer: Its value is 0.00434 ± 0.0026.

Question: For UCCUGGAUCAGCUUGCAUAGUAUUUAAUUA, which “pre-steady-state target cleavage rate” value is on record?
Answer: The value was 0.00916 ± 0.0034.

Question: With UCCUGGAUCAGCUUGCAAUGUAUUUAGUUA as the sequence, how does the “pre-steady-state target cleavage rate” value read?
Answer: The value was 0.00462 ± 0.0039.

Question: How did the “pre-steady-state target cleavage rate” value turn out when UCCUGGUACAGCUAGCAUAGUAUUAAGUUA was run?
Answer: Its value is 0.00476 ± 0.0024.

Question: With UCCUGCUACAGCUUGCAUAGUUAUUAGUAA as the sequence, how does the “pre-steady-state target cleavage rate” value read?
Answer: The value was 0.00306 ± 0.0017.

Question: How did the “pre-steady-state target cleavage rate” value turn out when UCCUGCUACAGCUUGCAUAGUAUAUAGAUA was run?
Answer: The value was 0.00352 ± 0.0017.

Question: For UCCUGGAUGAGGUUGCAUAGUAUUUAGAAA, which “pre-steady-state target cleavage rate” value is on record?
Answer: The value was 0.00315 ± 0.0029.

Question: UCCUGGAUGUGCUUGCAUAGUAUUUAAUUA was tested. Which “pre-steady-state target cleavage rate” value did it give?
Answer: Its value is 0.113 ± 0.038.

Question: Which “pre-steady-state target cleavage rate” value does the source give for UCCUGGAUGUCGAACGUAAGUAUUUCAGUUA here?
Answer: Its value is under 0.0001.

Question: How did the “pre-steady-state target cleavage rate” value turn out when UCCUCCUACAGCUUGCAUAGAUUUUAGUUA was run?
Answer: Its value is 0.0032 ± 0.002.

Question: How did the “pre-steady-state target cleavage rate” value turn out when UCCUGGAUGUCGAUGCUUAGAAUUUAGUUA was run?
Answer: Its value is under 0.0001.

Question: UCCUGGUAGUCCUUGCAUAGUAUUUAGUAA was tested. Which “pre-steady-state target cleavage rate” value did it give?
Answer: The value was 0.00627 ± 0.0035.

Question: For UCCUGCUACAGCUUGCAUAGAAUUUAGAUA, which “pre-steady-state target cleavage rate” value is on record?
Answer: Its value is 0.00319 ± 0.0012.

Question: UCCUGGAUGUCGAACCAUAGUAUCUUAGUUA was tested. Which “pre-steady-state target cleavage rate” value did it give?
Answer: Its value is under 0.0001.

Question: UCCUGGAUGAGCAUGCAUAGUAUUUAGUUA was tested. Which “pre-steady-state target cleavage rate” value did it give?
Answer: The value was 0.0207 ± 0.0065.

Question: For UCCUGCUACAGGUUGCAUAGUUUUUAGUUA, which “pre-steady-state target cleavage rate” value is on record?
Answer: The value was 0.00998 ± 0.0028.

Question: With UCCUGCUACAGCUUGGAUAGUAUUUUCAAA as the sequence, how does the “pre-steady-state target cleavage rate” value read?
Answer: The value was 0.00307 ± 0.0018.

Question: With UCCUGCUACAGCUUGCAUUGUAUUUAGUAA as the sequence, how does the “pre-steady-state target cleavage rate” value read?
Answer: The value was 0.00316 ± 0.0014.

Question: How did the “pre-steady-state target cleavage rate” value turn out when UCCUGGAUGUGCUGCAUAGUAUUUAGUUA was run?
Answer: The value was 0.00571 ± 0.0034.

Question: Which “pre-steady-state target cleavage rate” value does the source give for UCCUGGAAGUCCUUGCAUAGUAUUUAGUUA here?
Answer: Its value is 0.0092 ± 0.0031.
